Source: PubChem BioAssay (NCATS)
Inconclusive results are not listed. Calls of active or inactive are those of the source. Calls come from the whole dose curve; as a rule, active = well fitted curve in the direction sought with a large enough effect; inconclusive = small, poorly fitted or top-dose-only effect, or another doubt; inactive = no such curve, though single readings can be large; an effect the other way counts as inactive or inconclusive.

Assays:
[1] = tested on: CRL-7250; experiment: Cytotoxic Profiling of Annotated Libraries Using Quantitative High-Throughput Screening (AID 1296008); settings: Five cell lines viability, CellTiter-Glo ATP luminescence, 48-72 h; max response: hits give low values; note: nearly all actives have a fitted effect of over 60% in size; for max response: % is set by controls: 0 for no effect and ±100 for the full control effect
In short: (§1)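 Compounds were pin-transferred onto cells and incubated 48 or 72 hr at 37 degree Celsius, 95% humidity. CellTiter-Glo was added, plates sat 10 min at room temperature, then ATP-coupled luminescence was imaged as the viability read-out.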

[2] = tested on: HEK293; experiment: as above; settings: Five cell lines viability, CellTiter-Glo ATP luminescence, 48-72 h; max response: hits give low values
In short: as §1

[3] = tested on: HaCat; experiment: as above; settings: Five cell lines viability, CellTiter-Glo ATP luminescence, 48-72 h; max response: hits give low values
In short: as §1

[4] = tested on: KB-3-1; experiment: as above; settings: Five cell lines viability, CellTiter-Glo ATP luminescence, 48-72 h; max response: hits give low values
In short: as §1

[5] = tested on: NIH3T3; experiment: as above; settings: Five cell lines viability, CellTiter-Glo ATP luminescence, 48-72 h; max response: hits give low values
In short: as §1

[6] = tested on: NIH3T3; experiment: qHTS assay to identify novel small-molecules to repurpose for Merkel cell carcinoma treatment (AID 1296009); settings: MCC and control cell lines, CellTiter-Glo viability, 72 h; at 44.8 µM (top of the series) unless noted; note: nearly all actives have a fitted effect of over 60% in size
In short: (§2)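 Luminescence from CellTiter-Glo, read 10 min after addition at room temperature, reported viability following a 72 hr, 37 degree celsius treatment with NPC or MIPE compounds in titration; values normalized to plate controls.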

[7] = tested on: C33A; experiment: Primary qHTS to identify gynecologic anti-cancer compounds using libraries of approved drugs and bioactive compounds (AID 1345084); settings: Gynecologic cancer cell panel viability, ATPlite luminescence, 48 h; series mostly up to 57.5 µM; note: % is set by controls: 0 for no effect and ±100 for the full control effect; nearly all actives have a fitted effect of over 55% in size
In short: (§3)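 Luminescence from the ATPlite ATP-monitoring reagent indicates viable cell number; lower signal means cytotoxicity. Cells received compound 16 h after seeding and were exposed for 48 h across five concentrations.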

[8] = tested on: CAOV3; experiment: as above; settings: Gynecologic cancer cell panel viability, ATPlite luminescence, 48 h; series mostly up to 57.5 µM
In short: as §3

[9] = tested on: CASKI; experiment: as above; settings: Gynecologic cancer cell panel viability, ATPlite luminescence, 48 h; series mostly up to 57.5 µM
In short: as §3

[10] = tested on: Es-2; experiment: as above; settings: Gynecologic cancer cell panel viability, ATPlite luminescence, 48 h; series mostly up to 57.5 µM
In short: as §3

[11] = tested on: HeLa; experiment: as above; settings: Gynecologic cancer cell panel viability, ATPlite luminescence, 48 h; series mostly up to 57.5 µM
In short: as §3

[12] = tested on: Hek293T; experiment: as above; settings: Gynecologic cancer cell panel viability, ATPlite luminescence, 48 h, control line for the selectivity index; series mostly up to 57.5 µM
In short: as §3

[13] = tested on: JEG-3; experiment: as above; settings: Gynecologic cancer cell panel viability, ATPlite luminescence, 48 h; series mostly up to 57.5 µM
In short: as §3

[14] = tested on: OV90; experiment: as above; settings: Gynecologic cancer cell panel viability, ATPlite luminescence, 48 h; series mostly up to 57.5 µM
In short: as §3

[15] = tested on: HEK293T; experiment: qHTS assay to identify novel small-molecules to repurpose for Merkel cell carcinoma treatment (AID 1296009); settings: MCC and control cell lines, CellTiter-Glo viability, 72 h; at 44.8 µM (top of the series) unless noted; note: nearly all actives have a fitted effect of over 60% in size
In short: as §2

[16] = tested on: PA-1; experiment: Primary qHTS to identify gynecologic anti-cancer compounds using libraries of approved drugs and bioactive compounds (AID 1345084); settings: Gynecologic cancer cell panel viability, ATPlite luminescence, 48 h; series mostly up to 57.5 µM; note: % is set by controls: 0 for no effect and ±100 for the full control effect; nearly all actives have a fitted effect of over 55% in size
In short: as §3

CC1(C)CC[C@]2(C(=O)O)CC[C@]3(C)C(=CCC4[C@@]5(C)C(=O)C[C@H](O)[C@@](C)(CO)C5CC[C@]43C)[C@@H]2C1 (stereo partly drawn)
inactive: max response [1] -2.6% | max response [2] 3.17% | max response [3] -1.1% | max response [4] 8.25% | outcome [5] | outcome [6] inactive [at 17.4 µM] | Potency [7] | Potency [8] | outcome [9] | Potency [10] | Potency [11] | Potency [12] | Potency [13] | Potency [14]

O=C1C[C@@]2(C(=O)N1)C(=O)N(Cc1ccc(Br)cc1F)C(=O)c1cccn12
inactive: max response [1] -0.124% | outcome [2] | max response [3] -21% | max response [4] 1.61% | max response [5] 1.31% | outcome [15] | Potency [7] | Potency [8] | outcome [9] | Potency [10] | Potency [11] | Potency [12] | Potency [13] | Potency [14] | Potency [16]

O=C(O)CC1(O)C(=O)Nc2ccccc21 (stereo not drawn)
inactive: outcome [1] | outcome [2] | max response [3] -2.76% | max response [4] 6.03% | max response [5] 3.37% | outcome [15] inactive [at 92 µM] | Potency [7] | Potency [8] | outcome [9] | Potency [10] | Potency [12] | Potency [13] | Potency [14] | Potency [16]

CC(O)C1NC(=O)C2CCCN2C1=O (stereo not drawn)
inactive: max response [1] 3.11% | outcome [2] | max response [3] -1.16% | outcome [4] | max response [5] -1.84% | outcome [15] inactive [at 92 µM] | Potency [7] | Potency [8] | outcome [9] | Potency [10] | Potency [11] | Potency [13] | Potency [14] | Potency [16]

C/C(CO)=C1/CCC23COC(C2)C(O)(C(=O)O)CCC13 (stereo not drawn)
inactive: max response [1] 1.3% | outcome [2] | max response [3] 0.569% | max response [4] 2.82% | max response [5] -0.495% | outcome [15] | Potency [7] | Potency [8] | outcome [9] | Potency [10] | Potency [11] | Potency [12] | Potency [13] | Potency [14] | Potency [16]

c1ccc2c(Nc3nnc(-c4ccncc4)s3)cccc2c1
inactive: max response [1] 3.08% | outcome [2] | max response [3] -11.3% | max response [4] 9.81% | max response [5] -0.252% | outcome [15] | Potency [7] | Potency [8] | outcome [9] | Potency [10] | Potency [11] | Potency [13] | Potency [16]

C/C=C/C=C/C=C/C(=O)O[C@@H]1[C@@H](OC)C2=C(C(=O)N(C(CCC(=O)O)C(=O)O)C2)[C@@]2(C)CCCC(C)(C)[C@H]12 (stereo partly drawn)
inactive: max response [1] -4.83% | outcome [2] | max response [3] -8.01% | max response [4] 0.124% | max response [5] -12.6% | outcome [15] inactive [at 17.4 µM] | Potency [7] | Potency [8] | outcome [9] | Potency [10] | Potency [11] | Potency [12] | Potency [13] | Potency [14] | Potency [16]

COc1cccc(CNc2ccc(S(=O)(=O)Nc3nc4ccccc4s3)cc2)c1O
inactive: max response [1] 0.252% | outcome [2] | max response [3] -8.64% | max response [4] 7.86% | max response [5] -2.92% | outcome [15] | Potency [7] | Potency [8] | outcome [9] | Potency [10] | Potency [11] | Potency [12] | Potency [13] | Potency [14] | Potency [16]

CSCC1OC(n2cnc3c(N)ncnc32)C(O)C1O (stereo not drawn)
inactive: outcome [1] | outcome [2] | max response [3] 2.69% | outcome [4] | max response [5] -0.346% | outcome [15] | Potency [7] | Potency [8] | outcome [9] | Potency [10] | Potency [11] | Potency [12] | Potency [13] | Potency [14] | Potency [16]

C=C(CCO)C(=O)OCC1OCC(OC(=O)C(=C)CCO[C@@H]2O[C@H](COC(=O)C(=C)CCO[C@@H]3O[C@H](CO)[C@@H](O)[C@H](O)[C@H]3O)[C@@H](O)[C@H](O)[C@H]2O)C(O)C1O (stereo partly drawn)
inactive: max response [1] 0.815% | outcome [2] | max response [3] -17.9% | max response [4] 0.844% | max response [5] 3.62% | outcome [15] inactive [at 17.4 µM] | Potency [7] | outcome [9] | Potency [10] | Potency [11] | Potency [12] | Potency [13] | Potency [14] | Potency [16]

CC1(C)C=Cc2c(ccc3c2N=C2C(C)(C)[C@@H]4C[C@]56CCCN5C(=O)[C@@]4(C[C@]23O)NC6=O)O1
inactive: max response [1] 3.82% | outcome [2] | max response [3] 3.57% | outcome [4] | max response [5] -4.67% | outcome [15] inactive [at 17.4 µM] | Potency [7] | Potency [8] | outcome [9] | Potency [10] | Potency [11] | Potency [12] | Potency [13] | Potency [14] | Potency [16]

CCOC(=O)C(CCc1ccccc1)NC1CCCN2CCCC(C(=O)O)N2C1=O (stereo not drawn)
inactive: max response [1] 2.69% | outcome [2] | max response [3] 1.44% | max response [4] 2.78% | max response [5] 0.311% | outcome [15] | Potency [7] | Potency [8] | Potency [10] | Potency [11] | Potency [12] | Potency [13] | Potency [14] | Potency [16]
